Test results: PubChem BioAssay
Unmarked numbers belong to inactive results. How the calls were made is not given here.

The compounds below were run against Pantothenate synthetase (Mycobacterium tuberculosis (strain ATCC 25618 / H37Rv)) (UniProt P9WIL5) (assay: Recombinant Mtb pantothenate synthetase (PanC) inhibitors, coupled enzyme, confirmatory (AID 375;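 further: 0% = full reaction with vehicle and 100% = no enzyme background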)). Details: coupled enzyme assay; at 10 µM, stronger effect = higher value.
Chain of Pantothenate synthetase (Mycobacterium tuberculosis (strain ATCC 25618 / H37Rv)) (P9WIL5 whole entry, looked up): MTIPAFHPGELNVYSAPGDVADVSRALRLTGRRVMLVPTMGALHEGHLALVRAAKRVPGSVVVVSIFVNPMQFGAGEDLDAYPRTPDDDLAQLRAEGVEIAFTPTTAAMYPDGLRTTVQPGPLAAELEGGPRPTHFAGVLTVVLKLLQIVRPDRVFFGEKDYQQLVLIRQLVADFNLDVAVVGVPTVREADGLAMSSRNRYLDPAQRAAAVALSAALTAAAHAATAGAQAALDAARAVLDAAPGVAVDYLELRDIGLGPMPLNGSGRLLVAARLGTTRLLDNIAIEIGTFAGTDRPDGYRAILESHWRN

Row | Structure (SMILES) | inhibition [%]
1 | COC(=O)c1c(-c2ccc(F)cc2)noc1N | 2
2 | CCN(CC)CC#CCOC(=O)C(O)(c1ccccc1)C1CCCCC1 (stereo not given) | 1
3 | COc1ccc(-c2nnc(SCC(=O)NC(C)c3ccccc3)o2)cc1 (stereo not given) | 0
4 | CCn1nc(NC(=O)c2cccnc2)c2cc3ccccc3nc21 | 0
5 | CCOc1ccc(NC(=O)C2CC(=O)N(CC)C(=Nc3ccc4c(c3)OCO4)S2)cc1 (stereo not given) | 3
6 | Cc1cc(C)cc(NC(=O)C2CCCN(c3nccc(C)n3)C2)c1 (stereo not given) | 0
7 | Fc1c(F)c(F)c(CSc2nc3ccccc3[nH]2)c(F)c1F | 3
8 | CCCCn1c(SCC(=O)c2ccc3c(c2)OCCO3)nnc1-c1ccco1 | 4
9 | CCNC(=O)c1ccc(NS(=O)(=O)c2ccccc2)cc1 | 6
10 | O=C(Cn1cc2c(n1)CCCCC2)N1CCc2ccccc2C1 | 0
11 | Cc1cccc(Cc2nnc(NC(=O)c3cccc(S(=O)(=O)N4CCOCC4)c3)s2)c1 | 0
12 | COc1ccccc1NC(=O)CSc1nnc(Cn2nnc(-c3ccccc3)n2)n1-c1ccccc1 | 0
13 | Fc1ccc(C(c2ccc(F)cc2)N2CCN(C/C=C/c3ccccc3)CC2)cc1 | 0
14 | CCn1c(SCC(=O)c2ccc(F)cc2)nnc1-c1ccoc1C | 4
15 | CC[N+](C)(C)c1cccc(O)c1 | 0
16 | CC(=O)NCCn1c(SCC(=O)NCC2CCCO2)nc2ccccc2c1=O (stereo not given) | 0
17 | Cc1onc(-c2ccccc2)c1C(=O)Nc1sc2c(c1C(N)=O)CCC2 | 5
18 | CCN1C(=O)Cc2cc(S(=O)(=O)N3CCOCC3)ccc21 | 9
19 | Cn1c(C(=O)NCc2cccnc2)cc2sccc21 | 0
20 | CCn1c(SCC(=O)c2ccc(OC)cc2)nnc1C(C)NC(=O)c1ccc(OC)cc1 (stereo not given) | 3

Row | Structure (SMILES) | inhibition [%]
21 | Cc1ccc(S(=O)(=O)C2(C(=O)NC3CCCC3)CC2)cc1 | 9
22 | CCOC(=O)N1CCC(NC(=O)CCc2c(C)nc3c(c(C)nn3C(C)(C)C)c2C)CC1 | 7
23 | Cc1c(C)n(C)c2ccc(C(=O)NCc3cccs3)cc12 | 0
24 | Cc1nc2ccccc2c2c1C(=O)N(CCC1=CCCCC1)C2=O | 9
25 | COc1cc2c(N3CCOCC3)cc(O)c(CC(=O)Nc3ccccc3)c2cc1OC | 7
26 | CC1CCCC(C(=O)OCc2ccccc2)N1 (stereo not given) | 0
27 | COC(=O)c1ccc(CSc2nc3ccccc3s2)o1 | 0
28 | COc1cccc(NC(=O)CC2SC(=Nc3ccccc3)NC2=O)c1 (stereo not given) | 0
29 | O=S1(=O)C=CC(Nc2cccc(Cl)c2)C1 (stereo not given) | 0
30 | O=C(O)COc1ccc2occ(C(=O)c3ccccc3)c2c1 | 0
31 | Oc1cccc2ccc(Nc3ccccn3)nc12 | 8
32 | Cn1c(C(=O)NCCN2CCN(c3ccccc3F)CC2)cc2c(=O)n(C)c3ccccc3c21 | 7
33 | N#Cc1nc(-c2ccco2)oc1NCc1ccco1 | 11
34 | Cc1cc(C)n2nc(S(=O)(=O)N(C)c3ccccc3)nc2n1 | 0
35 | CS(=O)(=O)Nc1ccc([N+](=O)[O-])cc1Oc1ccccc1 | 0
36 | Cc1cccc(N(C)C(=O)c2coc(=O)c3ccccc23)c1 | 0
37 | CCCC1c2ccc(C)n2CCN1C(=O)Nc1ccccc1Cl (stereo not given) | 1
38 | COc1ccccc1-c1nnc(SCC(=O)NC2CCCCC2)o1 | 0
39 | Cc1noc(C)c1CSc1nc2ccccc2s1 | 2
40 | COc1ccc(C(=O)N(CCN2CCOCC2)CC(=O)NC2CCCC2)cc1OC | 1
